Laboratory results from PubChem BioAssay (NCI).
Compounds without any hit were thinned out: in the full panel of roughly 83,000, 20% have a hit.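 48-hour exposure, single concentration, 96-well plates; percent growth endpoint where 0 means no net growth. Active: below 10.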 Values without a mark were called inactive. Activity calls are given as the source filed them.

tested on: SR leukemia; experiment: NCI-60 one-dose screen, 48 h (100 = growth as untreated, 0 = no growth, -100 = all killed); conditions: 10 µM unless noted

Q: For C=C(CBr)[C@@H]1CC[C@]2(C(=O)O)CC[C@]3(C)[C@H](CC[C@@H]4[C@@]5(C)CCC(=O)C(C)(C)[C@@H]5CC[C@]43C)[C@@H]12, which growth is on record?
A: Its growth is 60%.

Q: For CCNCCNc1cc(C2CCCCC2)c(C#N)c2nc3ccccc3n12, which growth is on record?
A: Its growth is -10.4% (active).

Q: With COc1cc2c(c(OC)c1OC)CCC(c1cccc(C(=O)Nc3cccc(Cl)c3)c1)O2 (stereo not drawn) as the compound, how does the growth read?
A: The growth was 30.5%.

Q: Which growth does the source give for CCCCCCCC[C@@H]1N[C@@H](C(=O)OC)Cc2c1[nH]c1ccccc21 here?
A: The growth was 107%.

Q: How did the growth turn out when CC(=O)Oc1ccc(/C(=C(\C)c2ccc(Cl)cc2)c2ccc(OCCN3CCCCC3)cc2)cc1 was run?
A: Its growth is -27.3% (active).

Q: For COc1ccc2cc1Oc1ccc(cc1)C[C@H]1c3c(cc4c(c3Oc3cc5c(cc3OC)CCN(C)[C@@H]5C2)OCO4)CCN1C, which growth is on record?
A: The growth was -17.3% (active).

Q: How did the growth turn out when CC(=O)c1c(C)nc2ccccc2c1/C=C/c1ccc(F)cc1 was run?
A: Its growth is 81.2%.

Q: For CN(/C(N)=N/N=C/c1c2ccccc2cc2ccccc12)C1CCCCC1, which growth is on record?
A: The growth was 0.552% (active).

Q: For CCOC(=O)n1ccn(C)c1=S, which growth is on record?
A: Its growth is 94.2%.

Q: Which growth does the source give for Cc1cn(-c2cc(NC(=O)c3cncc(C#Cc4cnc(N)c5ncccc45)c3)cc(C(F)(F)F)c2)cn1 here?
A: Its growth is 62.7%.

Q: For O=C(Cn1cc(CSc2nc3ccccc3o2)nn1)Nc1ccc(F)cc1F, which growth is on record?
A: The growth was 109%.

Q: Which growth does the source give for Cc1c2cnccc2c(C)c2c1c1cc(C#N)ccc1n2C here?
A: Its growth is 0.777% (active).

Q: CNC(=O)c1ccccc1Oc1nc(Nc2cc(OC)c(OC)c(OC)c2)ncc1Br was tested. Which growth did it give?
A: The growth was 42.9%.
